# High-throughput results (PubChem BioAssay)
# CRE-bla Fsk: Cell signaling CRE-BLA (Fsk stim) | CHO CRE-bla reporter (cAMP response element driving beta-lactamase), forskolin EC10, beta-lactamase ratio | Potency, µM (series often up to 38.2 µM), inactives show at the top dose activity change, negative = inhibition, hits mostly activators | hit rate 2.5% among 71,000 | AID 662, 2007; active = well fitted activation curve with a large enough effect in the signal ratio, with a control signal flat, not every such curve was filed as active; inconclusive = small, poorly fitted or top-dose-only effect, or effect the other way, or a change in a side signal; the % refers to the signal ratio; note: % of control where 0% means no effect
#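 CHO CRE-bla cells, overnight plating in Opti-MEM with 0.5% dialyzed FBS; cpd titration + EC10 NKH 477, 3 h 37 °C; CCF4 2 h RT; ex 405/em 460 vs 530 ratio → %Activity, AC50.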
# Tau fil binding: qHTS Assay for Tau Filament Binding; Microtubule-associated protein tau (Homo sapiens), P10636; recombinant tau filaments, thioflavin S fluorescence, 15 h; filaments grown with octadecylsulfate alongside compound; Potency, µM (highest dose often 57.1 µM), inactives show at the top dose activity change, negative = inhibition; hit rate 2% among 71,000;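 note: % is set by controls: 0 for no effect and ±100 for the full control effect; actives lower thioflavin S fluorescence by blocking filaments or displacing dye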
# Target sequence (P10636 whole entry, looked up): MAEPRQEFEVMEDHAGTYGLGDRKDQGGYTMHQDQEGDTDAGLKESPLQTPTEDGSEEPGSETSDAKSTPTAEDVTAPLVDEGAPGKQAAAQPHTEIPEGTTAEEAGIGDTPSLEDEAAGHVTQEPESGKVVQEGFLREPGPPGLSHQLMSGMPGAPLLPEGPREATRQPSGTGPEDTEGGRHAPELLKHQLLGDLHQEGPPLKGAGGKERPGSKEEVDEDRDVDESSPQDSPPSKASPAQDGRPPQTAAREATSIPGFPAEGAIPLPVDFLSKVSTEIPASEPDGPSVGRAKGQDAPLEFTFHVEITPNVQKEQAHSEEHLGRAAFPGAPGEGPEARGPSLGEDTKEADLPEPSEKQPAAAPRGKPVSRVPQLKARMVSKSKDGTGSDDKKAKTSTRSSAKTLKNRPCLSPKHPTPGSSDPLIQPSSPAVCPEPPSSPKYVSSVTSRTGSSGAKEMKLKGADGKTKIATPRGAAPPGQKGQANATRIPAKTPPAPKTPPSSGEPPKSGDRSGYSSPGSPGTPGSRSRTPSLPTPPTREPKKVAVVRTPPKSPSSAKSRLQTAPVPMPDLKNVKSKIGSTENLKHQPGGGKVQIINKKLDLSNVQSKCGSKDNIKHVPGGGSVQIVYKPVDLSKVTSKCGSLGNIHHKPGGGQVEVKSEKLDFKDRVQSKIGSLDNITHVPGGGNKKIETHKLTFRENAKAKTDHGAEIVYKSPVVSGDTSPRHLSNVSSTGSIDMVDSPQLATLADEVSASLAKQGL
#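 His-tagged recombinant human tau (exons 2, 3, 10; 1 uM final) fibrillized with 30 uM sodium octadecylsulfate, 15 h at 37 C, in pH 7.4 HEPES buffer with 10 uM thioflavine S and 5 mM DTT. Reduced ThS fluorescence (450/510 nm) marks activity.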
# HEK293 cAMP cs: qHTS Assay for Agonists of the Thyroid Stimulating Hormone Receptor: Activators of Intracellular cAMP Concentrations in Parental HEK 293 | parental HEK293 CNG cAMP sensor, membrane potential fluorescence | Potency, µM (doses to about 57.1 µM), for inactives: top-dose activation, actives largely listed as activators | hit rate 2.5% among 73,000 | AID 938, 2007; note: % of control where 0% means no effect; nearly all actives have a fitted effect of over 55% in size
#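 Parental HEK 293 cells stably expressing a modified CNG channel (no TSHR) report cAMP rise as membrane depolarization. Membrane potential dye with 100 uM RO 20-1724 was loaded for 60 min at room temperature, then compound added for 30 min; fluorescence read at 590 nm.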
# TSHR ag: qHTS Assay for Agonists of the Thyroid Stimulating Hormone Receptor; Thyrotropin receptor (Homo sapiens), P16473; AID 926, 2007; hit rate 0.48% among 73,000; HEK293-CNG-TSHR cells (CNG channel as cAMP sensor), membrane potential dye, cAMP; Potency, µM (series often up to 57.1 µM), without a hit: at the top dose activation, most hits filed as activators; active = well fitted activation curve with a large enough effect in the main read-out, with a control signal flat, not every such curve was filed as active; inconclusive = small, poorly fitted or top-dose-only effect, or a change in a side signal; inactive = no such curve, though single readings can be large or run the other way; % of control where 0% means no effect;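 note: the control signal comes from parental cells without the receptor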
#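 HEK 293 cells stably expressing TSHR and a cAMP-gated CNG channel; parental CNG-only cells as counterscreen. Cells preloaded 60 min with membrane potential dye plus 100 uM RO 20-1724, then compound 30 min; fluorescence read at 590 nm.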
# ERK AVP inh: qHTS Assay for Inhibitors of the ERK Signaling Pathway using a Homogeneous Screening Assay | HEK293-V1b, vasopressin-stimulated pERK AlphaScreen | AID 995, 2007 | Potency, µM (titrated, usually from 57.5 µM), for the others: at the highest dose activity, negative = inhibition, actives largely listed as inhibitors | hit rate 0.99% among 72,000; note: % is set by controls: 0 for no effect and ±100 for the full control effect; nearly all actives have a fitted effect of over 55% in size
#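 HEK293 cells stably expressing V1b receptor, preincubated 30 min at 37 °C with compound, then stimulated 5 min with 25 nM vasopressin. Phospho-ERK by AlphaScreen SureFire after 5 h RT; normalized to DMSO and vasopressin; AC50 by Hill fit.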
# Numbers without * were called inactive; i = inactive; ? = inconclusive; nt = not tested or not shown; ! = not active in a repeat; [ ] = dose if it differs, or a comment. Shown are actives, neighbours in structure and some others; about 7.4% of the full set was active somewhere. Unless noted, calls come from the whole dose curve; as a rule, active = well fitted curve in the direction sought with a large enough effect; inconclusive = small, poorly fitted or top-dose-only effect, or another doubt; inactive = no such curve, though single readings can be large; an effect the other way counts as inactive or inconclusive. Potency is the fitted concentration of half-maximal effect.
SMILES,CRE-bla Fsk,Tau fil binding,HEK293 cAMP cs,TSHR ag,ERK AVP inh
COc1ccc(-c2nnc(Nc3nc4c(OC)cccc4s3)o2)cc1,13µM*,421%,?,?,6%
CC(C)C=O,-9%,11%,7%,3%,21%
CCOC(=O)Nc1nc(-c2ccccc2)c(C)s1,?,11%[11.4 µM],-6%[11.4 µM],5%[11.4 µM],1%[11.5 µM]
Cc1cccc(Cn2c(SCC(=O)Nc3ccccc3)nc3c2c(=O)[nH]c(=O)n3C)c1,?,i,-6%,1%[11.4 µM],nt
COc1ccc(Oc2ncc3nc(C)c(=O)n(Cc4cccc(OC)c4)c3n2)cc1,4µM*,-29%,25µM*,?,3%
Cc1nc(NCc2ccccc2)c2nc(-c3ccccc3)n(CC(C)(C)CN(C)C)c2n1,-18%,23%,?,?,13%
Fc1ccc2[nH]c3c(N4CCN(c5ccccc5)CC4)ncnc3c2c1,?,70%,31%,18%,10µM*
COc1cccc(Nc2ncc3nc(-c4ccc(F)cc4)c(=O)n(CCC#N)c3n2)c1,?,484%,6%,-1%,13%
O=c1c(-c2ccc(F)cc2)nc2cnc(Nc3ccccc3)nc2n1C[C@H]1CCCO1,0.25µM*,13%,-1%,7%,8%
Oc1[nH]c2ccccc2c1/C=N/c1nccs1,?,13µM*,-1%,-5%,-19%
O=S(=O)(O)c1cc(N=[N+]([O-])c2cc(S(=O)(=O)O)c3ccccc3c2)cc2ccccc12,4%[7.6 µM],2%[11.4 µM],0%[11.4 µM],-1%[11.4 µM],-7%[11.5 µM]
COCCn1c(SCC(=O)N2CCCc3ccccc32)nc2ccccc2c1=O,?,16%,20µM*,?,-5%
O=C(COc1ccc(Cl)cc1Cl)N1CCCCCC1,?,14%[11.4 µM],4µM*,?,-13%
C=CCOC(=O)C(C(C)=O)C(NC(=O)OC)c1ccc(Cl)cc1 (configuration not stated),nt,nt,13%[11.4 µM],nt,-1%[11.5 µM]
O[C@H](CN1CCN(c2cccc(Cl)c2)CC1)C(c1ccccc1)c1ccccc1,?,40µM*!,?,?,-6%
CCOc1cccc(OCCCCn2ccnc2)c1,17%,-9%,6%,12%,-13%
CCOCCCn1c(=NC(=O)c2cccnc2)c(C(=O)OCC)cc2c(=O)n3ccccc3nc21,?,-10%,-13%,-5%,?
Cc1cc(Cl)ccc1Nc1sc(C(=O)c2cc3cc(Cl)ccc3o2)c(N)c1C#N,?,3.2µM*,13%[11.4 µM],-3%[11.4 µM],-9%[11.5 µM]
COC(=O)c1ccccc1NC(=O)C1CC(=O)N(c2ccccc2)C1 (configuration not stated),3%,15%,29%,nt,21%
CCOC(=O)C1CCN(c2c(Nc3ccc4c(c3)OCCO4)c(=O)c2=O)CC1,-6%,-20%,5%,-38%,-10%
CC(=O)OC[C@H]1O[C@@H](O/N=C(\C)CCN2CCc3nc(-c4ccccc4)c(-c4ccccc4)cc3C2)[C@H](OC(C)=O)[C@@H](OC(C)=O)[C@H]1OC(C)=O,nt,nt,-6%[11.4 µM],-2%[11.4 µM],8%[11.5 µM]
CCc1nnc2n1N=C(c1ccc(-c3cc(Cl)ccc3Cl)o1)CS2,?,16µM*,-5%,-8%,-18%
COC(=O)c1cccc(CSc2nnc(-c3ccco3)n2-c2ccccc2)c1,?,22%,20µM*,?,4%
CCOC(=O)c1c(-c2ccc(C)s2)csc1NC(=O)c1ccco1,23%,-2%,20%,12%,?
